Screens deposited in PubChem by several laboratories.
BCLXL inh: blocks human Bcl-xL binding to Bim BH3 peptide | GST-Bcl-xL / FITC-Bim BH3 peptide fluorescence polarization | inhibition, % at 10.9 µM | actives 0.7% (n = 320,000);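 active = inhibition above the mean of all tested compounds plus 3 SD, cutoff set per campaign, cut at about 30% in these data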;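 note: inhibitors lower millipolarization by displacing the labeled peptide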
Target sequence (Q07817 whole entry, looked up): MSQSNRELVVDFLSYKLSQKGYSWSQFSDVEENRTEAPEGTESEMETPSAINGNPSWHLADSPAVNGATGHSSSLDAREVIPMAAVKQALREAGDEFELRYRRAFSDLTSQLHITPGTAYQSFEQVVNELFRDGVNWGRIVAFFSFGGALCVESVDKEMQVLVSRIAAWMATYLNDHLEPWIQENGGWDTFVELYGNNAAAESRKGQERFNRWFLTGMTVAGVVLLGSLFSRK
eLon inh: inhibitors of E. coli Lon protease; purified E. coli Lon protease, fluorescence polarization; inhibition, % at 7.94 µM; actives 0.42% (n = 360,000); AID 602123; in the data active = inhibition above about 13%, passing the limit was not always enough
MEX-5 binding: C. elegans MEX-5 TCR-2 RNA binding activity; AID 1832; MEX-5/FITC-TCR2 RNA binding, fluorescence polarization; stronger effect = lower value; actives 0.38% (n = 300,000); Q9XUB2; activity score (negative = inhibition of binding), % at 10 µM;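 active = inhibition past about -25% in most replicates, and total fluorescence under double the plate's negative control median, limit read from the data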
EBV gp42 block: inhibitors of Epstein-Barr virus glycoprotein 42. Q1HVG2. Fluorescence polarization binding assay, mP read-out. inhibition, % (tested at 21.74 µM). actives 0.42% (n = 220,000). AID 1085; in the data active = inhibition above about 50%
Target sequence (Q1HVG2 whole entry, looked up): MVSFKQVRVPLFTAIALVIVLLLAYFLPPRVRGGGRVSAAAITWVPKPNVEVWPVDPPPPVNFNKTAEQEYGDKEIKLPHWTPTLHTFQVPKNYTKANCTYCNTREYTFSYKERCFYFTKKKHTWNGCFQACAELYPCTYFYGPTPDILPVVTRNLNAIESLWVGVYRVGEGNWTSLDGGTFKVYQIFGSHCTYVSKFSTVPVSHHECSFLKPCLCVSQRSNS
MCL1 BIM primary: disrupts human MCL1 binding to BIM-BH3 peptide. actives 0.68% (n = 320,000). Q07820. GST-MCL1 / FITC-Bim-BH3 fluorescence polarization. inhibition, % at 10.9 µM;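 active = inhibition above the mean inhibition of all tested compounds plus 3 SD, set per campaign, cut at about 40% in these data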;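 note: higher means more loss of mP so more displacement of Bim peptide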
GLD-1 RNA inh: GLD-1-TGE RNA interaction inhibition (C. elegans); Q17339; purified GLD-1 + fluorescein TGE RNA, fluorescence polarization; inhibition, % at 5.96 µM; actives 0.44% (n = 320,000);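 active = percent inhibition above a per-plate cutoff, the plate mean of test compounds plus 3 SD, cut at about 30% in these data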
E coli Lon conf: confirmation of E. coli Lon protease inhibitors | shares compounds with eLon inh | purified E. coli Lon, fluorescence polarization | inhibition, % at 7.94 µM | actives 31% (n = 1,400); in the data active = inhibition above about 16%
Of the large screens only hits and unclear results are named; the others gave an inactive call (follow-up assays come after a bar, where shown). Most compounds without a hit are left out; they make up all but 1.4% or so of the library.

COC(=O)c1sccc1N/N=C/c1cccc(Oc2ccccc2)c1	none
CCCCc1c(C)nc2ccc(C(=O)OCC)cc2c1Cl	none
O=C(c1ccc2c(c1)OCO2)[C@@H]1[C@@H]2C(=O)N(C3CCCCC3)C(=O)[C@@H]2C2c3ccccc3C=CN21 (some centres undefined)	none (no result: BCLXL inh, MCL1 BIM primary, GLD-1 RNA inh)
CCCOc1ccc(/C=C/C(=O)Nc2ccc([N+](=O)[O-])cc2)cc1	eLon inh 18.7 | E coli Lon conf inactive
CC(C)Sc1nc2sccc2c(=O)n1-c1ccccc1	none (no result: EBV gp42 block)
COC/C=C/C1=CC2=CC(=O)C(C)(OC(=O)c3cnc4ccccc4n3)C(=O)C2=CN1C1CCCCC1 (centres undefined)	none (no result: eLon inh, EBV gp42 block)
Cc1cc(C)n2nc(SCc3cc(=O)oc4ccc5ccccc5c34)nc2n1	eLon inh 14 | E coli Lon conf inactive
O=S(=O)(c1ccc2c(c1)OCCO2)N1CCC(n2cnc3cc(F)ccc32)CC1	eLon inh 17 | E coli Lon conf inactive
CC(=O)N/N=C/c1cc(C)n(-c2ccc(Br)cc2)c1C	none
CCN1CCN(Cc2c(O)ccc3c2O/C(=C\C=C\c2ccccc2)C3=O)CC1	MEX-5 binding inconclusive
Cc1cc2cc(CNC(=S)Nc3ccc(OC(F)F)cc3)ccc2n1C	eLon inh 14.9 | E coli Lon conf inactive
O=C(COC(=O)C1=Cc2ccccc2OC1)NCc1ccc(F)cc1	eLon inh 31.4 (no result: BCLXL inh, MEX-5 binding, EBV gp42 block, MCL1 BIM primary, GLD-1 RNA inh) | E coli Lon conf inactive
CCCCOC(=O)Nc1cc(C)c(Cl)cc1OC	eLon inh 33.6 | E coli Lon conf inactive
O=C(CN(Cc1ccco1)S(=O)(=O)c1cccs1)Nc1ccccc1C(F)(F)F	eLon inh 17.3 | E coli Lon conf inactive
N#Cc1c(N2CCN(c3ccc([N+](=O)[O-])cc3)CC2)[n+](=O)c2ccc(Cl)cc2n1[O-]	eLon inh 134.1 (no result: BCLXL inh, MEX-5 binding, EBV gp42 block, MCL1 BIM primary, GLD-1 RNA inh) | E coli Lon conf 43.2
O=c1[nH]c2ccccc2cc1CN(Cc1ccco1)S(=O)(=O)c1ccccc1	none (no result: EBV gp42 block)
O=C(CN1C(=O)COc2ccc(S(=O)(=O)N3CCOCC3)cc21)Nc1cccc(Cl)c1	eLon inh 19.1 (no result: EBV gp42 block) | E coli Lon conf inactive
Cc1c(Cl)cn2c(=O)cc(CN3CCN(c4ccc(F)cc4)CC3)nc2c1Cl	none (no result: eLon inh)
COc1ccc(C(=O)Nc2cccc(C)c2)cc1	none
O=C(OCC(=O)N1CCOCC1)c1cccc(F)c1	none (no result: EBV gp42 block)
CN(CCc1ccccn1)C(=O)CC1C(=O)NCCN1Cc1ccc(-c2ccccc2)cc1 (centres undefined)	none
Cc1cc(NC(=O)CSc2cn(CCNC(=O)c3ccccc3)c3ccccc23)no1	eLon inh 20 | E coli Lon conf inactive
COc1cc2oc(=O)cc(CN3CCCCC3)c2cc1Cl	none (no result: BCLXL inh, MEX-5 binding, EBV gp42 block, MCL1 BIM primary, GLD-1 RNA inh)
COc1ccc(CCNC(=O)c2ccc3c(c2)N(Cc2ccc(F)cc2)CCS3)c(OC)c1	eLon inh 18.5 (no result: EBV gp42 block) | E coli Lon conf inactive
O=C(NCCc1ccccc1)C1CCN(S(=O)(=O)N2CCCCCC2)CC1	eLon inh 35.1 | E coli Lon conf 18.8
N#CC(C(=O)NC1CCCCC1)c1nc2ccccc2nc1N1CCN(c2ccccc2F)CC1 (centres undefined)	none (no result: MEX-5 binding)
CCOc1ccc(CC(=O)OCc2cc(=O)n3cc(Br)ccc3n2)cc1	eLon inh 42 (no result: MEX-5 binding) | E coli Lon conf inactive
NNC(=O)c1csc(Cc2c(Cl)sc3ccc(Cl)cc23)n1	none
COc1ccc(S(=O)(=O)Nc2ccc(F)cc2)cc1N(C)S(=O)(=O)c1ccc(Cl)cc1	eLon inh 16.1 | E coli Lon conf 41.0
COc1ccc(S(=O)(=O)N2CCC3(CC2)OCCN3S(=O)(=O)c2ccc(C)cc2)cc1OC	none (no result: EBV gp42 block)
COc1ccccc1C(=O)NCCn1ccc2ccccc21	eLon inh 15.7 | E coli Lon conf inactive
Cc1ccc(CNc2nc(NCc3ccccc3)nc3ccsc23)c(C)c1	none (no result: BCLXL inh, MEX-5 binding, EBV gp42 block, MCL1 BIM primary, GLD-1 RNA inh)
COCC(C)NC(=O)c1cc2c(ccc3ccccc32)oc1=O (centres undefined)	none (no result: EBV gp42 block)
O=C1c2ccccc2C(O)N1Cc1ccc2c(c1)OCO2 (centres undefined)	eLon inh 15.4 | E coli Lon conf inactive
